Experimental findings from publication PMC7862700, “An all-to-all approach to the identification of sequence-specific readers for epigenetic DNA modifications on cytosine” are described below.

Holding throughout (experiment): DAPPL (digital affinity profiling via proximity ligation, sequencing); 10 mM Tris-HCl pH 7.5, 50 mM NaCl, 1 mM DTT, 4% glycerol, room temperature, 30 min; GST-TFs on glutathione beads, 16-mer random dsDNA library, 0.1% formaldehyde crosslink after washing; high values mean tight binding
Holding throughout (conditions): protein: recombinant; tags: N-terminal GST; dsDNA, one strand shown

The target of one assay is T1, FLI1 (Homo sapiens, UniProt Q01543 1-452).
T1 sequence: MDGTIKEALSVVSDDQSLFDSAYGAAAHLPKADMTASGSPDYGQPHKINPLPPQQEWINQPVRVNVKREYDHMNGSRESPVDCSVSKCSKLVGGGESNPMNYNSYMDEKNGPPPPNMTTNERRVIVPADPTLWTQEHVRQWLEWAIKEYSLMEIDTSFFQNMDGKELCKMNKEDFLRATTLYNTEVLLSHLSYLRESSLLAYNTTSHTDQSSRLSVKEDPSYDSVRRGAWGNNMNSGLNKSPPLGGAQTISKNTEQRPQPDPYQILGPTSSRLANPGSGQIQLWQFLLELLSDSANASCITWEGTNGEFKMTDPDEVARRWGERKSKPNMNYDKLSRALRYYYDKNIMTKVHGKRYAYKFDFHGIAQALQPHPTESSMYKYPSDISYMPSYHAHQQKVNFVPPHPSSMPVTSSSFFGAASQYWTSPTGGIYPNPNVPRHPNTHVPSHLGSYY
The essentials:
(§1)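 Binding signal is given per hexamer as its read frequency for a factor divided by its frequency in the tag-only sample. GST-fused human transcription factors were expressed in yeast, captured on glutathione beads, barcoded with DNA and pooled with that sample, then incubated with 200 nmole of a 16-mer random double-stranded DNA library in Tris/NaCl/DTT/glycerol buffer for 30 min at room temperature. The pools were then washed, crosslinked, proximity-ligated, amplified by PCR and sequenced on an Illumina NextSeq500.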

For a further assay, the target named is T2, ELK1 (Homo sapiens, UniProt P19419 1-428).
T2 sequence: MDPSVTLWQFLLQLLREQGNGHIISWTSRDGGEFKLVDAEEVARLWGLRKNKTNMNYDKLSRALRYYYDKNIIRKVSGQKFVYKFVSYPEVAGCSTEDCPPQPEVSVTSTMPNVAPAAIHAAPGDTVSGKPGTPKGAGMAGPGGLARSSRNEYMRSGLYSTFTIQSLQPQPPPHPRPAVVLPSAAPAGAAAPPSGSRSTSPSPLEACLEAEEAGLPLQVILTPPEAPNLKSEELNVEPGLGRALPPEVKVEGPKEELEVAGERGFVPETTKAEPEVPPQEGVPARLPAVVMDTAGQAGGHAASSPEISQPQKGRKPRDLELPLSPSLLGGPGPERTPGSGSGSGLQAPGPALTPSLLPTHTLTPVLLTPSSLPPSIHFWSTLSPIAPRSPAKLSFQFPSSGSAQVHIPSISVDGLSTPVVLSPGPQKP
An outline of the steps: as §1

Another assay concerns the target T3, GABPA (Homo sapiens, UniProt Q06546 1-454).
T3 sequence: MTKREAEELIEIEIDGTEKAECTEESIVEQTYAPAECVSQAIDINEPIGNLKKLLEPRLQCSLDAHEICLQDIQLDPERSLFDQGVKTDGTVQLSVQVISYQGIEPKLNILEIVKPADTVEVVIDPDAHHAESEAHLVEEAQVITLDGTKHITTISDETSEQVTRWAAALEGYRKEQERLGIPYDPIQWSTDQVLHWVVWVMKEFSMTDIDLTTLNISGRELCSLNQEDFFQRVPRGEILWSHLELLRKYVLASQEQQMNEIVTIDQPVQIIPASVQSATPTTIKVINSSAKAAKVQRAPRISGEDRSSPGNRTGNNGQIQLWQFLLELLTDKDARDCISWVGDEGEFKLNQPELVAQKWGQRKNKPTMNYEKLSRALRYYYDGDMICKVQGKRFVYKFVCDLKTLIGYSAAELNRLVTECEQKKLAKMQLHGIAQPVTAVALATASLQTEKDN
The essentials: as §1

Another assay deals with T4, ERG (Homo sapiens, UniProt P11308 1-479).
T4 sequence: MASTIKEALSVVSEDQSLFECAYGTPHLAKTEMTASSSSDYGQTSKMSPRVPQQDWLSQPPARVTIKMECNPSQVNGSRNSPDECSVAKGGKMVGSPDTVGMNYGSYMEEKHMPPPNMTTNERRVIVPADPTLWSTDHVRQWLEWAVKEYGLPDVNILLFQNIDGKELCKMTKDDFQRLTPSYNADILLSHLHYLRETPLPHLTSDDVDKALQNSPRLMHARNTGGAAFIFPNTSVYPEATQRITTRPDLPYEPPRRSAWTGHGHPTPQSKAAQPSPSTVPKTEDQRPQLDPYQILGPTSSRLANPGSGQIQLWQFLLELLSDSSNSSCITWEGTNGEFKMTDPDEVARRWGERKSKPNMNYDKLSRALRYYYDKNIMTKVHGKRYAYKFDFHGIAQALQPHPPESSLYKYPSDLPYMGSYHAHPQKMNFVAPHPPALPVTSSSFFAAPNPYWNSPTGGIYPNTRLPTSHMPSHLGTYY
The essentials:
as §1

The target in a further assay is ELF1 (Homo sapiens, UniProt P32519 1-619). The essentials:
as §1

In a further assay the target is T5, EHF (Homo sapiens, UniProt Q9NZC4 1-300).
T5 sequence: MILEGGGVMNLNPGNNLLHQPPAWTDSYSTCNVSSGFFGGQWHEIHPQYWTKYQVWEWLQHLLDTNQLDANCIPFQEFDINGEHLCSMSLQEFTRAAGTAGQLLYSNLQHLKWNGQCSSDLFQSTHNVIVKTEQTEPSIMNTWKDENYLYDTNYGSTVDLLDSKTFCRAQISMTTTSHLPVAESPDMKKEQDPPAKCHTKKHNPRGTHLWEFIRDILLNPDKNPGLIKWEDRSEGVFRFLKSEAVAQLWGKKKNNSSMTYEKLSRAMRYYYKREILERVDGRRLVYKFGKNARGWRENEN
The essentials: as §1

For another assay, the target named is SPI1 (Homo sapiens, UniProt P17947 1-270). The essentials: as §1
The next assay concerns the target SPIB (Homo sapiens, UniProt Q01892 1-262). The essentials:
as §1

A further assay has as its target T6, ELK3 (Homo sapiens, UniProt P41970 1-407).
T6 sequence: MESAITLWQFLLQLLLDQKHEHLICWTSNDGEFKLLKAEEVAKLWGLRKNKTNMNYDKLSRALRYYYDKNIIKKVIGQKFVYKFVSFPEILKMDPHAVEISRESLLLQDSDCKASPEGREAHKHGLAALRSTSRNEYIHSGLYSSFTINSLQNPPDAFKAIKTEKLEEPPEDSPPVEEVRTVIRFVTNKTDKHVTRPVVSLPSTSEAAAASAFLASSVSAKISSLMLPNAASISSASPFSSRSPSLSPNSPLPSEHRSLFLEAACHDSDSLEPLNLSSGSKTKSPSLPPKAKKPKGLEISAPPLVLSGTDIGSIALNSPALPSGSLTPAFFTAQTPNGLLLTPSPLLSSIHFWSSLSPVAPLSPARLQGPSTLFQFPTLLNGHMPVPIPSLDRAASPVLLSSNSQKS
An outline of the steps:
as §1

The target of a further assay is T7, FEV (Homo sapiens, UniProt Q99581 1-238).
T7 sequence: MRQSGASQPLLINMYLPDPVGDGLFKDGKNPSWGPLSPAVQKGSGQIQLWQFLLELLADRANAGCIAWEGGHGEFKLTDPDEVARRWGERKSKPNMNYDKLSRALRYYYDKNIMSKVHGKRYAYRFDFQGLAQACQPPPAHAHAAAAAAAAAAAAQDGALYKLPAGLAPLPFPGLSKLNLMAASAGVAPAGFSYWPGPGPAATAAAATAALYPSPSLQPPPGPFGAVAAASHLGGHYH
The essentials:
as §1

The target of a further assay is ETV5 (Homo sapiens, UniProt P41161 1-510). The essentials:
as §1

The target of a further assay is T8, SPIC (Homo sapiens, UniProt Q8N5J4 1-248).
T8 sequence: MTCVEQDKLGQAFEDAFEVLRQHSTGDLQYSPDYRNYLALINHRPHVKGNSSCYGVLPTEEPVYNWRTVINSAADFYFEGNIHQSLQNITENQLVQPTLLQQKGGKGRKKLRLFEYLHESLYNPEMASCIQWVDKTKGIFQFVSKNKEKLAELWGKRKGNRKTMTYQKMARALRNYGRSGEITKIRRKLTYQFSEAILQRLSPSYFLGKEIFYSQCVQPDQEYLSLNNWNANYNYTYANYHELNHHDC
The essentials: as §1

The next assay concerns the target ELF4 (Homo sapiens, UniProt Q99607 1-663). The essentials:
as §1

A further assay addresses T9, ELK4 (Homo sapiens, UniProt P28324-2 1-405).
T9 sequence: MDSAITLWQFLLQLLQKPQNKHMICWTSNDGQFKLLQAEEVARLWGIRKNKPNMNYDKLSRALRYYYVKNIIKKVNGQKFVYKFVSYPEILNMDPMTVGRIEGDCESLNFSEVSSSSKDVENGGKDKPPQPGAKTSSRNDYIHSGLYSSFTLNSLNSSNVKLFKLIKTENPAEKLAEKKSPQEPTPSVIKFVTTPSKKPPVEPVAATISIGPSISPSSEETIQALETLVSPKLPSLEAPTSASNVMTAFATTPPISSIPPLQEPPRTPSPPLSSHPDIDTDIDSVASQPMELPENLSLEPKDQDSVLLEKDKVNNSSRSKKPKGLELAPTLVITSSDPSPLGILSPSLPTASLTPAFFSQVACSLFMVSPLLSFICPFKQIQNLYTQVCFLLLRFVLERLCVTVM
An outline of the steps: as §1

The next assay deals with T10, ETV2 (Homo sapiens, UniProt O00321 1-342).
T10 sequence: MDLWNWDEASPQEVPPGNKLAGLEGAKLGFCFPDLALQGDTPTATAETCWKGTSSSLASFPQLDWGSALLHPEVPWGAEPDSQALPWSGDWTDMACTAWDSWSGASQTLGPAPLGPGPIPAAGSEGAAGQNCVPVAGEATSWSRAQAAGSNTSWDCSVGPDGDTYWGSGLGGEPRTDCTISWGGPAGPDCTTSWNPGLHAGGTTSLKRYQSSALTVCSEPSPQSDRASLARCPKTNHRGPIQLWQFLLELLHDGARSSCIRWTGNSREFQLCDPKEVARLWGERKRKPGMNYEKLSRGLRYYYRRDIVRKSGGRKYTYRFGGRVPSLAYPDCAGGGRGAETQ
An outline of the steps: as §1

A further assay concerns the target T11, ELF3 (Homo sapiens, UniProt P78545 1-371).
T11 sequence: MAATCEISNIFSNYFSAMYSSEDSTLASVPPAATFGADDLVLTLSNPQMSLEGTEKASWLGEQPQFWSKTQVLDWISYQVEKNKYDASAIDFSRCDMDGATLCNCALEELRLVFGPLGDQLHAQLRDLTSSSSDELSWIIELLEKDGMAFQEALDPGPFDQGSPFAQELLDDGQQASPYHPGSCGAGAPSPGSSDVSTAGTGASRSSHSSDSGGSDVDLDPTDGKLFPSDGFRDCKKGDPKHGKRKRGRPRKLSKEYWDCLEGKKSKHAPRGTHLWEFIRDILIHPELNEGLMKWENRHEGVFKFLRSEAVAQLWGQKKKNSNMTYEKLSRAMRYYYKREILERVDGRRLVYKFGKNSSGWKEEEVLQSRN
An outline of the steps: as §1

The target in another assay is CRX (Homo sapiens, UniProt O43186 1-299). An outline of the steps:
as §1

The next assay has as its target ETV1 (Homo sapiens, UniProt P50549 1-477). An outline of the steps:
as §1

ETV1, sequence (P50549 whole entry): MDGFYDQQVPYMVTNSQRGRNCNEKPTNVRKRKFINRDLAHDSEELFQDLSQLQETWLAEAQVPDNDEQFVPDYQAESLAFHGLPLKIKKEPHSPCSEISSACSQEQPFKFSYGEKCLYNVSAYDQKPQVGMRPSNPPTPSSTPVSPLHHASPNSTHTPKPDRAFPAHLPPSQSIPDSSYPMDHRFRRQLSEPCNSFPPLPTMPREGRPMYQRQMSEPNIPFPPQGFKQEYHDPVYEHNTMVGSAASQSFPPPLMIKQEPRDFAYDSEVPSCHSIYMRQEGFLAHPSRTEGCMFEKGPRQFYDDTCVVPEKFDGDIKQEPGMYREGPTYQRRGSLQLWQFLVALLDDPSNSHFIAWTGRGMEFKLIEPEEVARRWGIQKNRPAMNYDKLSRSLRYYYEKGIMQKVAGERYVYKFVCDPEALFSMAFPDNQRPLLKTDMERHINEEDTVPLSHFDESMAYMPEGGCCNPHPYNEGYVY
CRX, sequence (O43186 whole entry): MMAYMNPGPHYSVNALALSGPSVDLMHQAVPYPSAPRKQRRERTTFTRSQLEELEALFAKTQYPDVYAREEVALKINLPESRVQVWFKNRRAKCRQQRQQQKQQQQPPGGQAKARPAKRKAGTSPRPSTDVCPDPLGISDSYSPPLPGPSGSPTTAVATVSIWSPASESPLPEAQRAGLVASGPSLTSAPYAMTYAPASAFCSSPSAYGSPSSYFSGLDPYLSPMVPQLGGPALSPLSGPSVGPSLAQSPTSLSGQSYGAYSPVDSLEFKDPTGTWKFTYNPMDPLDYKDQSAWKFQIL
ELF1, sequence (P32519 whole entry): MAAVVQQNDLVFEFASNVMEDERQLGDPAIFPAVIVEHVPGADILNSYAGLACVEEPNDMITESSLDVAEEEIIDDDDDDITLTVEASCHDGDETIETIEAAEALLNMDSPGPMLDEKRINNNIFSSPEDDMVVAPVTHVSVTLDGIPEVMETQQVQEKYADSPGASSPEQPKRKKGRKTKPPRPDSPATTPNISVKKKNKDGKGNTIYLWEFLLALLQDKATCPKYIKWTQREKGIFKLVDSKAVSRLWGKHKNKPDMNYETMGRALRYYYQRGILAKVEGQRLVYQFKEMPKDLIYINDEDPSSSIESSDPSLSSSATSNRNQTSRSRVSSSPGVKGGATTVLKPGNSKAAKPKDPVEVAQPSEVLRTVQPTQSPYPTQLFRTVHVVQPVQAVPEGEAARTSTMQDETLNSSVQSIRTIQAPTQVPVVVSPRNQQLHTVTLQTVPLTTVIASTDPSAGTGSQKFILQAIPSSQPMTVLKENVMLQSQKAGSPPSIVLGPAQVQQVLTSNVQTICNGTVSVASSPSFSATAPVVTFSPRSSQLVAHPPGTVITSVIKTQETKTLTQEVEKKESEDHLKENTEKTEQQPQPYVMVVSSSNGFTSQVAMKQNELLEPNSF
SPIB, sequence (Q01892 whole entry): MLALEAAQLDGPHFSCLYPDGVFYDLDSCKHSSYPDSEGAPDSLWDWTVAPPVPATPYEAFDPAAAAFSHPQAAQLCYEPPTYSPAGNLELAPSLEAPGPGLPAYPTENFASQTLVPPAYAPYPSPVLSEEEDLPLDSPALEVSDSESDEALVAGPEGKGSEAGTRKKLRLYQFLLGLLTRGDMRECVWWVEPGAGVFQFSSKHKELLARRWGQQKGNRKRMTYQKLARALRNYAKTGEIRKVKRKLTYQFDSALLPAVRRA
ELF4, sequence (Q99607 whole entry): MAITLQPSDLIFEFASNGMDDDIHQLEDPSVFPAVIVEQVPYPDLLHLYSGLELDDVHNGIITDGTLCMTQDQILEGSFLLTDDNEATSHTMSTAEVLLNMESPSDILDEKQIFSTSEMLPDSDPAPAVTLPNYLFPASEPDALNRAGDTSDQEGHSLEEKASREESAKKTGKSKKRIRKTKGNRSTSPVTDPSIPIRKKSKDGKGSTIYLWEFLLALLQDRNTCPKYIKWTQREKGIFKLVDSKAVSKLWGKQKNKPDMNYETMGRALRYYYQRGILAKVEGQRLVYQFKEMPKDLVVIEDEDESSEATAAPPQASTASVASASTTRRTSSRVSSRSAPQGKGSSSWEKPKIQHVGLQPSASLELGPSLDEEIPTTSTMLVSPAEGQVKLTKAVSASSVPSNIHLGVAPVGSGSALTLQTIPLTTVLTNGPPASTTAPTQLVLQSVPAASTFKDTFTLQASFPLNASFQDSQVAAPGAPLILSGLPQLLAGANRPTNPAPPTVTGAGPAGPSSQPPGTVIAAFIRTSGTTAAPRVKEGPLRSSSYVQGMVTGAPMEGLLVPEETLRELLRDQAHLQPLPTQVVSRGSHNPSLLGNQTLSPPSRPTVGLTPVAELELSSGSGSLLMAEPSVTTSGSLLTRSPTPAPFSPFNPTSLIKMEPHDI
ETV5, sequence (P41161 whole entry): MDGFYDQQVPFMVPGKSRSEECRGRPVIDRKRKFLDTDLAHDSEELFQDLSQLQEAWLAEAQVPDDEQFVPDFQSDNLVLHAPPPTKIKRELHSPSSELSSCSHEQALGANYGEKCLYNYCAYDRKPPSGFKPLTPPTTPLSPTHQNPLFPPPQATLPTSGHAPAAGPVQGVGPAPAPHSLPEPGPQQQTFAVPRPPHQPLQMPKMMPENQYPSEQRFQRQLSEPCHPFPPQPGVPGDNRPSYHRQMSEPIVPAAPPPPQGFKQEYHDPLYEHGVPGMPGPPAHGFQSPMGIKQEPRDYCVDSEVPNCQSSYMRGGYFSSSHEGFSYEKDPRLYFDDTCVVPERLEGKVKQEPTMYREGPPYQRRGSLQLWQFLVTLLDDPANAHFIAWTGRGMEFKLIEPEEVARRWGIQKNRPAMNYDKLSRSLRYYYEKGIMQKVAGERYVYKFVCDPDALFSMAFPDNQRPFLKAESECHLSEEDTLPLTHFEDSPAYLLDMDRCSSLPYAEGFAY

Consider CCCTTG, for which the binding signal is 1.14 fold enrichment (6-mer frequency, TF over GST control) with FLI1; 1.21 fold enrichment (6-mer frequency, TF over GST control) in the assay with ELK1; 1.24 fold enrichment (6-mer frequency, TF over GST control) with GABPA; 1.23 fold enrichment (6-mer frequency, TF over GST control) with ERG; 1.3 fold enrichment (6-mer frequency, TF over GST control) with ELF1; 1.22 fold enrichment (6-mer frequency, TF over GST control) in the assay with EHF. Further, the binding signal is 1.16 fold enrichment (6-mer frequency, TF over GST control) with SPI1; 1.19 fold enrichment (6-mer frequency, TF over GST control) in the assay with SPIB; 1.2 fold enrichment (6-mer frequency, TF over GST control) with ELK3; 1.16 fold enrichment (6-mer frequency, TF over GST control) with FEV; 1.11 fold enrichment (6-mer frequency, TF over GST control) in the assay with ETV5; 1.26 fold enrichment (6-mer frequency, TF over GST control) with SPIC. In addition, the binding signal with ELF4 was 1.25 fold enrichment (6-mer frequency, TF over GST control); with ELK4, 1.2 fold enrichment (6-mer frequency, TF over GST control); with ETV2, 1.23 fold enrichment (6-mer frequency, TF over GST control); with ELF3 it was 1.19 fold enrichment (6-mer frequency, TF over GST control); with CRX it was 1.01 fold enrichment (6-mer frequency, TF over GST control); in the assay with ETV1 it was 1.19 fold enrichment (6-mer frequency, TF over GST control).

In the case of TCACCC, the binding signal is 1.23 fold enrichment (6-mer frequency, TF over GST control) with FLI1; 1.23 fold enrichment (6-mer frequency, TF over GST control) with ELK1; 1.21 fold enrichment (6-mer frequency, TF over GST control) with GABPA; 1.13 fold enrichment (6-mer frequency, TF over GST control) with ERG; 1.2 fold enrichment (6-mer frequency, TF over GST control) in the assay with ELF1; 1.06 fold enrichment (6-mer frequency, TF over GST control) with EHF. Further, the binding signal with SPI1 is 1.12 fold enrichment (6-mer frequency, TF over GST control); in the assay with SPIB, 1.2 fold enrichment (6-mer frequency, TF over GST control); with ELK3, 1.15 fold enrichment (6-mer frequency, TF over GST control); in the assay with FEV, 1.15 fold enrichment (6-mer frequency, TF over GST control); with ETV5, 1.18 fold enrichment (6-mer frequency, TF over GST control); with SPIC it was 1.13 fold enrichment (6-mer frequency, TF over GST control). The binding signal with ELF4 is 1.21 fold enrichment (6-mer frequency, TF over GST control); with ELK4, 1.16 fold enrichment (6-mer frequency, TF over GST control); with ETV2, 1.01 fold enrichment (6-mer frequency, TF over GST control); in the assay with ELF3, 1.16 fold enrichment (6-mer frequency, TF over GST control); with CRX, 1.02 fold enrichment (6-mer frequency, TF over GST control); with ETV1 it was 1.18 fold enrichment (6-mer frequency, TF over GST control).
